High-throughput results (PubChem)
The list is not random: actives were taken first. Their share in the collection is about 12%.
KCC2 mod – modulates chloride dependent transport by human KCC2; Q9H2X9; KCC2 cells, thallium flux FluoZin-2 fluorescence; B-score of Tl+ flux slope (higher = more flux/activation; lower = inhibition) at 10 µM; 2.2% of 190,000 active; AID 1456;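 active = thallium flux slope and its plate-corrected score both differing from the plate sample mean at a set confidence after two filtering rounds, in either direction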;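 note: slope of fluorescence scaled to starting intensity during 10 to 20 s after thallium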
Target sequence (Q9H2X9 whole entry, looked up): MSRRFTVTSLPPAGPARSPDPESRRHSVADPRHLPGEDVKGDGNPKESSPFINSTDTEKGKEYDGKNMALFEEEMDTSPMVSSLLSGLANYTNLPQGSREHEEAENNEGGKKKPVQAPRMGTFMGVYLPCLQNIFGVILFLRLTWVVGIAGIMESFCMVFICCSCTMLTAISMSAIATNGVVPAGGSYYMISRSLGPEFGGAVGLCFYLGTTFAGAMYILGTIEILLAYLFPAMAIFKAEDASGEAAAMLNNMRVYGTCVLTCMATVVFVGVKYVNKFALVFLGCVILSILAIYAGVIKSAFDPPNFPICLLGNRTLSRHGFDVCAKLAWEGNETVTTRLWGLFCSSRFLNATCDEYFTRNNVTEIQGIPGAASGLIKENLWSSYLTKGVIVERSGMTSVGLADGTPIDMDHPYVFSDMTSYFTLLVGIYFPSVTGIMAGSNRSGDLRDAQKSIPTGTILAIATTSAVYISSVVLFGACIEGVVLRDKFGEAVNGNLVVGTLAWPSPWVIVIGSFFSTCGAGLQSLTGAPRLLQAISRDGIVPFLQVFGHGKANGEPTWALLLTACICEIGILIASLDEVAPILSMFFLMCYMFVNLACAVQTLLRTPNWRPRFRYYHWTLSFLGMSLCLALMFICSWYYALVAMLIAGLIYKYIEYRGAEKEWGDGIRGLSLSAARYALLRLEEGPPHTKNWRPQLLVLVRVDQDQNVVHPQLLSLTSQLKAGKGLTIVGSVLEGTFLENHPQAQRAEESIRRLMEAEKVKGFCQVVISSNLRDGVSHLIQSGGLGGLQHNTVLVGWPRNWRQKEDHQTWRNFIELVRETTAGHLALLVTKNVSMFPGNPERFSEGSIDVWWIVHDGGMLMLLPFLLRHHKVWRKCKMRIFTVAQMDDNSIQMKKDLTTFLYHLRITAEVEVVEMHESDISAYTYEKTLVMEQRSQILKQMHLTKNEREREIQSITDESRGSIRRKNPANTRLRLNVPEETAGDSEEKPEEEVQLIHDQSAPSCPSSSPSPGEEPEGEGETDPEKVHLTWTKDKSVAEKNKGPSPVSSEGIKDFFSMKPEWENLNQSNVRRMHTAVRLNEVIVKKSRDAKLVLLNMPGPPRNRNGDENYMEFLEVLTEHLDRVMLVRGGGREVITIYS
ROMK primary – human ROMK K+ channel modulation, primary screen | P48048 | Tet-inducible ROMK, thallium flux fluorescence; actives lie on both sides | B-score at 10 µM | 2% of 130,000 active | AID 1918;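 active = signal ratio slope over the read window, or its plate-corrected B-score, at least 3 SD from the plate mean, either direction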;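 note: B-score of the F/F0 ratio slope over 7 to 12 s after thallium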
m-calpain inh – inhibitors of pig calpain II; purified calpain II, fluorogenic peptide substrate, 30 min; inhibition, % at 16 µM; 0.37% of 220,000 active; AID 1236;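 active = inhibition above about 50%, limit read from the data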
WT yeast gro inh – growth inhibition of WT yeast, mitochondrial fusion screen; mitochondrial fusion phenotypic screen, WT strain; inhibition, % at 10 µM; 2.1% of 190,000 active; in the data active = inhibition above about 58%; tested in S. cerevisiae
L major viab – Leishmania major promastigote growth inhibition | Leishmania major promastigotes, resazurin fluorescence viability | inhibition, % at 10 µM | 9% of 200,000 active | AID 1063; in the data active = inhibition above about 50%;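 note: promastigotes grown with compound for 44 hours at 28 °C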
* marks the source's active call; other numbers are inactive results; x = no result shown; ! = a repeat was not active.

SMILES	KCC2 mod	ROMK primary	m-calpain inh	WT yeast gro inh	L major viab
Cc1cc(=O)[nH]c(N/N=C/c2ccccn2)n1	0.175	-0.0174	7.2	1.9	98.8*
CCN1CCc2nc(NC(=O)C(c3ccccc3)c3ccccc3)sc2C1	-0.593	-0.72	-128.1	10.7	12.9
COc1ccc(C2=C(CN(C)C)C(c3ccccc3)c3ccccc3O2)cc1 (stereo not given)	-0.513	0.158	-26.8	42.8	100.3*!
CC(C)(C)c1ccc(C2(C)NC(=O)N(CC(=O)NCc3cccs3)C2=O)cc1 (stereo not given)	-0.563	-1.92	20.0	-0.9	68.9*
CCCOc1ccc(NC(=O)CC2C(=O)N(Cc3ccccc3)C(=S)N2Cc2cccs2)cc1 (stereo not given)	-2.04	0.268	25.9	41.1	64.9*
Cc1nc2ccccc2c(=O)n1/N=C/c1cccs1	-0.0435	0.0607	-5.3	-4.9	2.9
O=C(Nc1ccccc1Cl)c1ccc(-n2cccn2)c([N+](=O)[O-])c1	-0.488	0.334	-24.5	1.4	6.3
CC(C)(C)n1nnnc1C(c1cccnc1)N(Cc1ccccc1)Cc1ccco1 (stereo not given)	-1.15	x	14.8	-6.7	84.8*
Nc1c2c(nc3ccc(Br)cc13)N(Cc1ccccc1)CC2	0.471	-1.16	29.1	24.0	94.1*
Clc1ccc(NC2(c3nnnn3C3CCCCC3)CCCCC2)cc1	-0.232	0.205	-13.8	-8.3	3.5
COc1ccc(NC(=S)NC2CC3CCC(C2)N3Cc2ccco2)cc1 (stereo not given)	1.04	-1.91	17.8	-12.7	42.5
COC(=O)c1cccc(NC(=O)NC2CCCN2S(=O)(=O)c2ccc(Cl)cc2)c1 (stereo not given)	-1.12	x	2.6	-14.6	76.0*
CCCOc1ccc(/C=N/NC(=O)C2CCCN2S(=O)(=O)c2ccc(Cl)cc2)cc1 (stereo not given)	-0.725	0.246	9.5	-4.2	59.4*
O=c1c(C(c2ccc(F)cc2)c2c(O)nc3n(c2=O)CCCS3)c(O)nc2n1CCCS2	-0.0212	x	9.9	x	x
CCOC(=O)c1[nH]c2ccc(OC)cc2c1NC(=S)N1CCN(c2ccccn2)CC1	0.798	0.315	-9.4	9.6	53.8*
CC(C)C(=O)NC(c1ccc(N(C)C)cc1)c1c(O)ccc2ccccc12 (stereo not given)	0.504	x	-1.9	x	x
COc1ccc(CN(C)c2nc(-c3cccnc3)nc3ccccc23)cc1OC	x	1.5	6.9	22.4	23.7
CCOC(=O)C1CCCN(c2c(C(=O)c3ccccc3)cnc3ccc(OC)cc23)C1 (stereo not given)	-2.89	1.27	35.1	3.7	48.7
CCOC(=O)CSC1=NN2CCS(=O)(=O)N=C2S1	x	-0.601	24.3	8.3	-11.2
N#CC1=C(N)NC(SCC(=O)Nc2ccccc2)=C(C#N)C12CCCCC2	x	x	12.7	-18.6	76.7*
Cn1ncc(Cl)c(Oc2ccc(C(C)(C)C)cc2)c1=O	0.0181	-0.829	-2.2	-10.8	2.2
O=C(N=NC(=O)c1ccc2c(O)n(CC3CCCO3)c(O)c2c1)c1cccnc1 (stereo not given)	0.372	x	-7.4	x	x
CCCSc1nnc(-c2cccc(S(=O)(=O)N(C)C)c2)n1-c1cc(OC)ccc1OC	0.055	-0.179	28.6	-2.6	52.7*
CC(=O)NCCC(=O)Nc1sc2c(c1-c1nc3ccccc3[nH]1)CCCC2	-0.772	x	-23.0	24.0	98.0*
CCCCNc1ncnc2c1cnn2-c1ccc(Cl)cc1	1.7	x	-8.8	13.8	0.9
SMILES	KCC2 mod	ROMK primary	m-calpain inh	WT yeast gro inh	L major viab
O=c1cnn(-c2ccc(Cl)cc2Cl)c(-c2ccccc2)c1	0.733	x	2.5	8.3	91.5*
CCC(NC(=O)c1ccccc1NC(=O)c1ccccc1)C(=O)OC (stereo not given)	-1.68	-0.196	1.7	77.3*	11.1
CCc1cc(-c2n[nH]c(=S)n2CC)cs1	0.176	-0.0264	-7.7	11.7	13.2
COc1cc(NC(=O)c2ccccn2)cc(OC)c1OC	0.84	0.0604	-6.9	2.3	0.5
COc1cccc(OCCNc2cc(N3CCOCC3)ccc2[N+](=O)[O-])c1	-0.266	-0.821	21.8	16.0	4.4
O=C(CN1C(=O)/C(=C/c2c(F)cccc2Cl)Oc2ccccc21)NCc1ccco1	0.911	x	-295.2	0.7	26.6
CCOC(=O)c1ccc(S(=O)(=O)N2CCN(C(=O)c3cc(=O)c4ccccc4o3)CC2)cc1	-0.558	-0.714	16.0	3.9	2.7
